Here are results for 16 compounds from PubChem BioAssay (NCI).

This is part of a sample that, as a whole, favours compounds with a hit. Of some 83,000 tested, about 20% had one in any assay.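 Percent growth is the endpoint: 0 to 100 indicates growth inhibition (40 means 60% inhibition), 0 means no net growth, and negative values indicate cell death.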 A number with no mark means an inactive call. Calls of active or inactive are those of the source. The calls were made as follows: active = growth percent below 10; inactive = the rest.

Some test systems named below: NCI-H23 lung; NCI-H226 lung; NCI-H460 lung; HOP-92 NSCLC; A549/ATCC NSCLC; 786-0 renal; COLO 205 colon; NCI-H522 lung.
Holding throughout (experiment): NCI-60 one-dose screen, 48 h (100 = growth as untreated, 0 = no growth, -100 = all killed)
Common to all, as to settings: 10 µM

Consider `Cc1cc(C(C#N)c2ccc(Cl)cc2)c(Cl)cc1NC(=O)c1cc(I)cc(I)c1O` (stereo unspecified), for which the growth in the test with NCI-H23 lung is 10.4%; in the test on NCI-H226 lung it was 45.4%; in the test with NCI-H460 lung, 24.1%; in the test on HOP-92 NSCLC, -12.1% (active); in the test on A549/ATCC NSCLC it was 71.3%; with 786-0 renal it was 20.8%. The growth in the test on COLO 205 colon is 53.5%.
Regarding `CC1C(=NC(=O)c2cnccn2)C(C)C(c2ccc(Cl)cc2)NC1c1ccncc1` (stereo unspecified), the growth was 94% in the test on NCI-H23 lung; 101% with NCI-H226 lung; 108% in the test with NCI-H460 lung; 70.9% with NCI-H522 lung; 92.9% in the test on A549/ATCC NSCLC; 90.8% in the test on 786-0 renal.
As to `CCn1c2ccc(O)cc2c2c(C)c3c[n+](C)ccc3c(C)c21`, the growth with NCI-H23 lung is 19.2%; in the test on NCI-H226 lung, 26.1%; in the test on NCI-H460 lung, 7.28% (active); in the test on NCI-H522 lung, -0.0478% (active); in the test with A549/ATCC NSCLC, 37.5%; in the test with 786-0 renal, 13.7%. Moreover, the growth in the test with COLO 205 colon is 43.6%.
As for `CCN1CC(CCN2CCOCC2)C(C(c2ccccc2)c2ccccc2)C1=O` (stereo unspecified), the growth with NCI-H23 lung was 105%; with NCI-H226 lung it was 97.3%; in the test on NCI-H460 lung it was 108%; in the test on HOP-92 NSCLC it was 98.9%; with A549/ATCC NSCLC, 101%; in the test on 786-0 renal, 114%. Moreover, in the test on COLO 205 colon, the growth is 110%.
As for `CN1CCN(C2=Nc3ccccc3Oc3ccc(Cl)cc32)CC1`, the growth with NCI-H23 lung is 105%; with NCI-H226 lung, 111%; in the test with NCI-H460 lung it was 105%; in the test on HOP-92 NSCLC, 80.4%; with A549/ATCC NSCLC it was 94.8%; in the test on 786-0 renal, 87.4%. Besides, the growth in the test on COLO 205 colon is 96.9%.
Regarding `CCC1NC(=O)c2cc(S(N)(=O)=O)c(Cl)cc2N1` (stereo unspecified), the growth with NCI-H23 lung is 108%; with NCI-H226 lung it was 102%; with NCI-H460 lung it was 114%; in the test on HOP-92 NSCLC, 91.2%; in the test on A549/ATCC NSCLC, 104%; in the test on 786-0 renal it was 116%. In addition, the growth in the test on COLO 205 colon was 109%.
In the case of `Clc1ccc2c(c1)C(N1CCNCC1)=Nc1ccccc1O2`, the growth in the test with NCI-H23 lung was 64.4%; in the test with NCI-H226 lung, 83.3%; in the test on NCI-H460 lung it was 68.1%; with HOP-92 NSCLC, 7.39% (active); in the test with A549/ATCC NSCLC, 65%; in the test on 786-0 renal, 56.1%. Further, in the test with COLO 205 colon, the growth is -65.9% (active).
As for `Cc1nc2n(c(=O)c1CCN1CCC(c3noc4cc(F)ccc34)CC1)CCC[C@@H]2O`, the growth in the test on NCI-H23 lung was 92.1%; in the test with NCI-H226 lung, 99.6%; with NCI-H460 lung, 105%; in the test with HOP-92 NSCLC it was 97.9%; in the test on A549/ATCC NSCLC, 99.3%; in the test on 786-0 renal, 107%. In addition, in the test on COLO 205 colon, the growth is 96.7%.
Take `CC(=O)[C@@]12O[C@](C)(c3ccccc3)O[C@@H]1CC1C3CCC4=CC(=O)CC[C@]4(C)C3CC[C@@]12C` (stereo partly specified): the growth in the test with NCI-H23 lung is 54.4%; in the test on NCI-H226 lung it was 78.5%; in the test on NCI-H460 lung it was 68.4%; in the test with HOP-92 NSCLC, 76.2%; in the test on A549/ATCC NSCLC it was 70.7%; with 786-0 renal it was 67.9%. Further, the growth with COLO 205 colon is 81.7%.
For `O=C1Cc2cc(CCN3CCN(c4nsc5ccccc45)CC3)c(Cl)cc2N1`, the growth was 102% in the test with NCI-H23 lung; 99.5% in the test with NCI-H226 lung; 103% in the test with NCI-H460 lung; 64.9% with HOP-92 NSCLC; 95.4% with A549/ATCC NSCLC; 106% in the test on 786-0 renal. Further, the growth in the test on COLO 205 colon is 109%.
Turning to `OC[C@H]1OC([S-])[C@H](O)[C@@H](O)[C@@H]1O.[Au+]` (stereo partly specified), the growth is 77.2% in the test on NCI-H23 lung; 103% in the test with NCI-H226 lung; 110% in the test on NCI-H460 lung; 75.6% with HOP-92 NSCLC; 95.7% with A549/ATCC NSCLC; 87.3% with 786-0 renal. The growth with COLO 205 colon was 114%.
As to `CCc1ccc(C2=NN(c3ccc(S(C)(=O)=O)cc3)C(=O)CC2)cc1`, the growth was -4.83% (active) in the test on NCI-H23 lung; 69.1% in the test on NCI-H226 lung; 10.5% with NCI-H460 lung; 68.6% with HOP-92 NSCLC; 35.6% in the test on A549/ATCC NSCLC; 36.4% in the test with 786-0 renal. Further, the growth with COLO 205 colon was 22.5%.
In the case of `CCCCc1oc2ccccc2c1C(=O)c1cc(I)c(OCCN(CC)CC)c(I)c1`, the growth in the test with NCI-H23 lung is -38.9% (active); in the test with NCI-H226 lung it was -36% (active); with NCI-H460 lung, -76.7% (active); in the test on HOP-92 NSCLC it was -68.7% (active); with A549/ATCC NSCLC, 9.9% (active); with 786-0 renal, -90.5% (active). The growth in the test on COLO 205 colon is -79.8% (active).
As for `C[C@H]1[C@H](OC(=O)CCC(=O)O)O[C@@H]2O[C@]3(C)CC[C@H]4[C@H](C)CC[C@@H]1[C@@]24OO3`, the growth in the test with NCI-H23 lung is 19.9%; in the test on NCI-H226 lung, 59.5%; in the test on NCI-H460 lung, 25.5%; in the test on HOP-92 NSCLC it was 41.6%; in the test with A549/ATCC NSCLC, 42%; in the test on 786-0 renal, 33.5%. Further, the growth in the test on COLO 205 colon is -5.69% (active).
As for `CCOC(=O)c1sc2ncnc(Nc3ccc4c(cnn4C(=O)Nc4ccc(C)c(Cl)c4)c3)c2c1C`, the growth is 91.4% with NCI-H23 lung; 87.6% with NCI-H226 lung; 114% in the test with NCI-H460 lung; 68.8% in the test with NCI-H522 lung; 72.7% in the test on A549/ATCC NSCLC; 89.6% in the test on 786-0 renal. Also, the growth with COLO 205 colon is 110%.
Take `Cn1c2ccccc2c2c3[nH][nH]c(=O)c3c3c4ccccc4[nH]c3c21`: the growth in the test with NCI-H23 lung was 19.2%; with NCI-H226 lung, 65.8%; in the test on NCI-H460 lung, -28.2% (active); in the test on NCI-H522 lung, 4.72% (active); in the test with A549/ATCC NSCLC, 56.9%; in the test with 786-0 renal, 23%. Also, the growth with COLO 205 colon was 59%.
